Inconclusive results are not listed. A call without a number means that no potency is given here. Values without a mark were called inactive. Activity calls are given as the source filed them. Calls come from the whole dose curve; as a rule, active = well fitted curve in the direction sought with a large enough effect in the repeat runs; inconclusive = weak or mixed curves; inactive = no such curve, though single readings can be large; an effect the other way counts as inactive or inconclusive.
assay: A CellTox Green Cytotoxicity Assay to monitor cytotoxicity in HEK293 cells - 8 hour (AID 1224884); settings: CellTox Green fluorescence; series mostly up to 76.8 µM; note: nearly all actives have a fitted effect of over 35% in size
Method in brief: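 Seeding of HEK293 cells together with cytotoxicity dye preceded a 5 h incubation at 37 C/5% CO2. Test compounds in DMSO were then added and fluorescence monitored across 40 h.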

Q: Which Potency does the source give for `COc1cc(N)c(Cl)cc1C(=O)NC1CCN(Cc2ccccc2)CC1` here?
A: inactive

Q: For `CO[Si](C)(C)OC`, which Potency is on record?
A: inactive

Q: Which Potency does the source give for `CCN(CC)CC1CCCCN1CC(=O)N1c2ccccc2C(=O)Nc2cccnc21` (stereo unspecified) here?
A: inactive

Q: For `COC(=O)c1ccc(OC)cc1`, which Potency is on record?
A: inactive

Q: Which Potency does the source give for `NS(=O)(=O)c1cc(-c2nn[nH]n2)c(NCc2cccs2)cc1Cl` here?
A: inactive

Q: With `CCOc1ccc(NC(N)=O)cc1` as the molecule, how does the Potency read?
A: inactive

Q: For `CCCCC1CCC(=O)O1` (stereo unspecified), which Potency is on record?
A: inactive

Q: With `CC(CNC1CCCCC1)OC(=O)c1ccccc1` (stereo unspecified) as the molecule, how does the Potency read?
A: inactive

Q: Which Potency does the source give for `CC(C)Nc1nc(N)nc(Cl)n1` here?
A: inactive

Q: For `C/C(=N\O)[C@@H](C)NCC(C)(C)CN[C@H](C)/C(C)=N/O`, which Potency is on record?
A: inactive

Q: Which Potency does the source give for `CCCCNc1cc(C(=O)O)cc(S(N)(=O)=O)c1Oc1ccccc1` here?
A: inactive

assay: qHTS RealTime-Glo MT Cell Viability Assay in HepG2 cells - 16 hour (AID 1224885); settings: RealTime-Glo luminescence; series mostly up to 76.8 µM; note: nearly all actives have a fitted effect of over 50% in size
Method in brief: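 qHTS, HepG2, 600 cells/well, RealTime-Glo (NanoLuc + prosubstrate) added with cells; 5 h preincubation; DMSO compound addition; 37 C; luminescence at 0/8/16/24/32/40 h.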

Q: With `CC(C)O` as the molecule, how does the outcome read?
A: inactive

Q: Which outcome does the source give for `NC(=O)Cc1cccc(C(=O)c2ccccc2)c1N` here?
A: inactive

Q: For `Cc1cc(S(=O)(=O)O)c(N)cc1Cl`, which outcome is on record?
A: inactive

Q: Which outcome does the source give for `Cc1ccc(C=O)s1` here?
A: inactive

Q: For `CCCC1CCC(=O)O1` (stereo unspecified), which outcome is on record?
A: inactive

Q: Which outcome does the source give for `O=Cc1ccc(F)c(Br)c1` here?
A: inactive

Q: With `O=c1oc2c(O)c(O)cc3c(=O)oc4c(O)c(O)cc1c4c23` as the molecule, how does the activity change, negative = cytotoxic read?
A: -6.97% [at 15.8 µM]

Q: With `C[C@@H](N)C(=O)O` as the molecule, how does the outcome read?
A: inactive

Q: Which outcome does the source give for `O=C1CCCCC1C1CCCCC1` (stereo unspecified) here?
A: inactive

Q: Which outcome does the source give for `CCCCCCCCCCCCOCCOS(=O)(=O)O` here?
A: inactive

Q: With `O=C(O)c1cccc(Cl)c1Cl` as the molecule, how does the outcome read?
A: inactive

Q: With `CCCS(=O)c1ccc2nc(NC(=O)OC)[nH]c2c1` (stereo unspecified) as the molecule, how does the outcome read?
A: inactive

Q: For `Oc1ccccc1F`, which outcome is on record?
A: inactive

Q: With `CNCCC(Oc1ccccc1OC)c1ccccc1` (stereo unspecified) as the molecule, how does the outcome read?
A: inactive

Q: With `CCN1CC(CCN2CCOCC2)C(c2ccccc2)(c2ccccc2)C1=O` (stereo unspecified) as the molecule, how does the outcome read?
A: inactive

— PubChem BioAssay (Tox21)
